Source: PubChem BioAssay (National Center for Advancing Translational Sciences (NCATS))
PNC inhibitor: High Content Assay for Compounds that inhibit the Assembly of the Perinucleolar Compartment | hit rate 3.1% among 140,000 | PC3M PTB-GFP, PNC prevalence imaging, 16 h; hits give low values | activity change (PNC), negative = inhibition, % at 10 µM;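 active means readout at or below -70, meaning at least 70% loss of cells showing the perinucleolar compartment, a nuclear body marking cancer cells; inconclusive means readout between -30 and a set limit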
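Read-out is percentage of cells bearing a perinucleolar compartment, from automated 20x imaging of fixed, Hoechst-stained PC3M PTB-GFP cells. Cells were seeded 4 h, then exposed 16 h to compound (23 nl of library stock) in duplicate plates.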
HPGD inh: qHTS Assay for Inhibitors of HPGD (15-Hydroxyprostaglandin Dehydrogenase); purified HPGD, NADH fluorescence kinetic, PGE2 substrate; Potency, µM, hits mostly inhibitors; 15-hydroxyprostaglandin dehydrogenase [NAD(+)] (Homo sapiens), P15428; hit rate 4.3% among 150,000
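NADH formation kinetics: reaction with 30 uM PGE2 and 1 mM NAD+ (final), 20 nM enzyme, Tris-HCl pH 8 with Tween 20, after 15 min compound preincubation at room temperature. Fluorescence change, last versus first of five reads.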
ALDH1A1 block: qHTS Assay for Inhibitors of Aldehyde Dehydrogenase 1 (ALDH1A1). Potency, µM (titrated, usually from 75.3 µM), actives largely listed as inhibitors. hit rate 7.3% among 220,000. Aldehyde dehydrogenase 1A1 (Homo sapiens), P00352. Purified ALDH1A1, NADH fluorescence, propionaldehyde substrate
Target sequence (P00352 whole entry, looked up): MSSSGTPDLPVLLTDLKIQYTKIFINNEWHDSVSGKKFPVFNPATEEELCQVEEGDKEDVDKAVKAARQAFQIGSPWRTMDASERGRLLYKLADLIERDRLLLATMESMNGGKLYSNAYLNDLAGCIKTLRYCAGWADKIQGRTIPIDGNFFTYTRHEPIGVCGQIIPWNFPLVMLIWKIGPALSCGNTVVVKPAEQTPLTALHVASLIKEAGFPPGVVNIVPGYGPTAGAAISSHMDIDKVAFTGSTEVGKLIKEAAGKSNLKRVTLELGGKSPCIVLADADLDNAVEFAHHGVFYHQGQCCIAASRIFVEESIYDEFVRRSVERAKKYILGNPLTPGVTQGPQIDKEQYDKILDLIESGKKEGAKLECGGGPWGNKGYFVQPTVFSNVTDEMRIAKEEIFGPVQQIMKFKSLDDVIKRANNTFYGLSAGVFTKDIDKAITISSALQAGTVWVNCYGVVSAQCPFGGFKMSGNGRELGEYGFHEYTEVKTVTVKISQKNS
Each line names hits and unclear results; the compound was inactive in the other large screens. Most compounds without a hit are left out; they make up all but 11% or so of the library. Unless noted, the call rests on the fitted dose curve; in most records, active means well fitted inhibition curve with a large enough effect (not every such curve was filed as active); inconclusive means small, poorly fitted or top-dose-only effect, or another doubt; inactive means no such curve, though single readings can be large or run the other way.

Cc1ccc2c(CN3CCN(CCO)CC3)cc(=O)oc2c1C	none
CCN(CC)S(=O)(=O)c1ccc(S(=O)(=O)N(Cc2ccccn2)Cc2ccco2)cc1	PNC inhibitor inconclusive, ALDH1A1 block 1.8µM
CCCCS(=O)(=O)N1C2=NC(C(=O)OC)=C(C(=O)OC)[C@@H]3N(C)c4ccccc4[C@]23C[C@H]1C(=O)OC	none (no result: PNC inhibitor)
COc1cccc(-c2nnc3sc(-c4ccco4)nn23)c1	HPGD inh inconclusive, ALDH1A1 block 28.2µM
O=C(Cc1ccccc1Cl)Nc1nc2ccccc2[nH]1	ALDH1A1 block 25.1µM (no result: PNC inhibitor, HPGD inh)
Cn1cccc1C(=O)N1CCC2(CC1)CN(C(=O)Nc1ccccc1)C2	none (no result: PNC inhibitor)
CCCCCCCCCCCCCCC(C(=O)OC)C(O)(CC(=O)OC)C(=O)OC (stereo unspecified)	none (no result: PNC inhibitor)
O=C(Cc1ccc2c(c1)OCCO2)c1c(O)cc(O)cc1O	HPGD inh 20µM, ALDH1A1 block inconclusive
COc1ccc([N+](=O)[O-])cc1NC(=O)c1ccc(C)o1	none
COc1ccc2cnnc(SCC(=O)Nc3ccccc3)c2c1OC	HPGD inh 25.1µM, ALDH1A1 block inconclusive
O=C(NCc1n[nH]c(=S)n1-c1cccc(Cl)c1)c1ccc(S(=O)(=O)N2CCCC2)cc1	ALDH1A1 block 4.47µM
CC1CCN(S(=O)(=O)c2ccc3c(c2)c(=O)c(C(=O)NCc2ccccc2Cl)cn3C)CC1	ALDH1A1 block inconclusive
COc1ccc(C(=O)NCCn2ccc3ccccc32)cc1	PNC inhibitor inconclusive, ALDH1A1 block inconclusive
CC(=O)Nc1ccc(S(=O)(=O)Nc2nc3ccccc3s2)cc1	none
Cc1ccc(C)c2c1[nH]c1ccccc12	none
COCCN(C(=O)CNC(=O)c1cccs1)C(C(=O)NC1CCCCC1)c1ccco1 (stereo unspecified)	none
CCCCCCCCCCCCCCCC(=O)NC(C)C(=O)O (stereo unspecified)	none (no result: PNC inhibitor)
COc1ccc2c(c1)C=C(C(=O)OCc1cccnc1)CO2	ALDH1A1 block 8.9µM (no result: PNC inhibitor, HPGD inh)
CCOC(=O)c1c(NC(=O)CCN2CCOCC2)sc2c1CC(C)(C)OC2	PNC inhibitor inconclusive, ALDH1A1 block 22µM
CC12CCC(C(=O)NCc3ccccc3)(OC1=O)C2(C)C (stereo unspecified)	none
CS(=O)(=O)Nc1ccc([N+](=O)[O-])cc1Oc1ccccc1	PNC inhibitor inconclusive
Cc1cc2ccccc2n1CCNC(=O)c1ccc(S(=O)(=O)N2CCOCC2)cc1	PNC inhibitor inconclusive, ALDH1A1 block 10µM
COc1ccc(N2C(=O)CCC(C(=O)N(C)CCc3ccccn3)C2c2ccc(OC)c(OC)c2)cc1 (stereo unspecified)	none (no result: PNC inhibitor, HPGD inh)
O=C(NCc1csc(-c2cccs2)n1)C1CCC1	none (no result: PNC inhibitor, HPGD inh)
CCOC(=O)N1CCC(NC(=O)Cn2nc(Cc3ccncc3)c3ccccc3c2=O)CC1	PNC inhibitor -106
O=c1[nH]c(=O)n(Cc2ccccc2)c2nc(-c3ccc(Oc4ccc(F)cc4)c([N+](=O)[O-])c3)n(CCO)c12	none
COc1ccc2c(c1)O[C@@H]1c3ccc(OC)cc3OCC21 (stereo partly specified)	none (no result: PNC inhibitor)
CCCCn1c(SCC(=O)N2CCOCC2)nnc1-c1ccoc1C	PNC inhibitor -100
COc1cccc(CN(C)CC(=O)Nc2sc3c(c2C#N)CCC3)c1OC	ALDH1A1 block 25µM (no result: PNC inhibitor, HPGD inh)
N=C(N)SCc1cccc2c(=O)cc(-c3ccccc3)oc12	none (no result: PNC inhibitor)
Cc1cccc(-n2nnnc2SCC(=O)c2cc(C)n(CC3CCCO3)c2C)c1 (stereo unspecified)	ALDH1A1 block 7.94µM
COc1ccc(C(=O)NCC(=O)N/N=C(C)\C=C\c2ccccc2)cc1OC	none (no result: PNC inhibitor, HPGD inh)
C=CCNC(=S)NNC(=O)c1cc(O)ccc1O	none (no result: PNC inhibitor, HPGD inh)
COc1cc(C(=O)NC(=S)Nc2ccccc2[N+](=O)[O-])cc(OC)c1OC	ALDH1A1 block 17.8µM (no result: PNC inhibitor, HPGD inh)
O=C1CN(C(=O)CNCc2ccc(Cl)cc2)c2ccccc2N1	ALDH1A1 block 13µM (no result: PNC inhibitor, HPGD inh)
CC(C)CCNC(=O)c1csc2c1CCCCC2	none (no result: PNC inhibitor, HPGD inh)
CC(Sc1nc(-c2ccccc2)cs1)C(=O)Nc1ccc(Cl)cn1 (stereo unspecified)	none
COc1ccc(Br)cc1CNc1ccc(O)cc1	ALDH1A1 block 10µM
Cc1ccc(NC(=O)CNc2ccccc2CN(C)C2CCCCC2)cc1	ALDH1A1 block 20µM (no result: PNC inhibitor, HPGD inh)
NC(=O)c1ccc(Oc2ccc(C(N)=O)cc2)cc1	none (no result: PNC inhibitor, HPGD inh)
O=[N+]([O-])c1ccc(C2CCCC/C2=N/OCc2ccccc2F)c([N+](=O)[O-])c1 (stereo unspecified)	PNC inhibitor inconclusive
NC(=S)NNc1cc(Cl)cc(Cl)c1	ALDH1A1 block 2µM
CCN(CC(=O)Nc1c(F)cccc1F)C(=O)Cc1ccccc1	none (no result: PNC inhibitor, HPGD inh)
CC(C)[C@H](NC(=O)OCc1ccccc1)C(=O)N[C@H](C=O)Cc1ccccc1	none (no result: PNC inhibitor)
Cc1ccc(N2C(=O)CC(SCC(=O)Nc3ccc(S(N)(=O)=O)cc3)C2=O)cc1 (stereo unspecified)	ALDH1A1 block 14µM (no result: PNC inhibitor, HPGD inh)
COc1ccc(-n2c(C)cc(/C=C3\C(=O)NN(c4ccccc4)C3=O)c2C)cc1	ALDH1A1 block inconclusive
